Results as given in PubChem BioAssay AID720575 (National Center for Advancing Translational Sciences (NCATS), 2013).
The list shows a part of the results. Inconclusive results are not listed. Activity calls are given as the source filed them. Calls come from the whole dose curve; as a rule, active = well fitted inhibition curve with a large enough effect; inconclusive = small, poorly fitted or top-dose-only effect; inactive = no such curve, though single readings can be large or run the other way.

assay: qHTS Assay for Inhibitors of Hepatitis C Virus (HCV): Confirmation Assay for Cherry-picked Compounds; conditions: HCVcc-Cre infectious virus cell assay, luciferase, inhibition
From the text: Hepatitis C virus (HCV) infects about 200 million people in the world. Many infected people progress to chronic liver disease including cirrhosis with a risk of developing liver cancer. To date, there is no effective vaccine for hepatitis C. Current therapy based on interferon is only effective in about half of the patients and is associated with significant adverse effects. The fraction of people with HCV who can complete a successful treatment is estimated to be no more than 10 percent. Recent development of direct-acting antivirals against HCV, such as protease and polymerase inhibitors, is promising but still requires combination with peginterferon and ribavirin for maximal efficacy. In addition, these agents are associated with high rate of resistance and many have significant side effects. Due to the lack of a culture system for infectious HCV, the search for new HCV drugs has been greatly hampered. […] High-throughput screening (HTS) with an infectious HCV system would cover the complete spectrum of potentially druggable targets in all stages of HCV lifecycle, and would have more biological relevance than other cell-based assays. Moreover, targeting several key processes in the viral life cycle may not only increase antiviral efficacy; more importantly, it may also reduce the capacity of the virus to develop resistance to the compound.
The goal of this project is to identify novel HCV inhibitors as new therapies for hepatitis C, using a highly sensitive and specific assay platform based on a HCV infectious cell culture system established in the laboratory and adapted for high-throughput HCV drug screen. The data herein is the result of the confirmation assay against the cherry picked compounds. Decrease in the confirmatory assay signal, indicative of the HCV inhibition is the desired outcome for this assay.
NIH Chemical Genomics Center [NCGC]
NIH Molecular Libraries Probe Centers Network [MLPCN]
Assay Submitter (PI): Jake Liang, NIDDK
Cells were plated in a 1536-wel tissue culture grade plates at a final concentration of 1,000 cells/well (3 uL volume). The assay plate was culture for 4 h. Then 23 nL of compounds from the library collection was added to each well followed by 2.5 µL of HCVcc-Cre virus (~ 0.5 moi). The plates were further cultured for 44 hr at 37C. A volume of 4.5 uL luciferase substrates was added to each well and the plates were incubated at room temperature for 15 min. The luciferase activity was read for 15 sec using the PerkinElmenr ViewLux plate reader.
Note: nearly all actives have a fitted effect of over 80% in size.

Potency, active:
COCCCn1c(SCc2cccc(OC)c2)nc2cc(OC)c(OC)cc2c1=N 14.1 µM, COc1ccc(OCCNC(=O)c2cc(C3CC3)nc3c2cnn3C(C)C)cc1 0.353 µM, Cc1ccc(C)c(NC(=S)NNC(=S)Nc2ccc(C(C)C)cc2)c1 22.3 µM, Cc1ccc(C)c(N2CCN(C(=O)CCCCCn3c(=S)[nH]c4ccc(N5CCOCC5)cc4c3=O)CC2)c1 2.8 µM, N#C/C(=C1\CCCN1)c1nc(-c2ccccc2)cs1 14.1 µM, CC(C)(C)Nc1nc(-c2ccccn2)nc2ccccc12 1.99 µM, CCC(C(=O)OCC(=O)Nc1ccc(C(=O)Nc2ccc(OC)cc2)cc1)c1ccccc1 (stereo unspecified) 8.87 µM, Cc1c(-c2cccc(Cl)c2)nc2ccccc2c1C(=O)OCC(=O)N(C)C1CCS(=O)(=O)C1 (stereo unspecified) 14.1 µM, CC(C)(C)c1ccc(Oc2ccc(N)cc2)cc1 2.8 µM, CCCc1nc2ccccc2c(C(=O)OCc2nnc(-c3cc(OC)c(OC)c(OC)c3)o2)c1CC 14.1 µM, CN(C)c1nc(N)nc(CSc2nnnn2-c2cccc3ccccc23)n1 5.6 µM, CCCOc1ccc(C(=O)C(CCC(CNCC)C(=O)c2ccc(OCCC)cc2)CNCC)cc1 (stereo unspecified) 7.05 µM, COc1ccc(C(C(=O)NC2CCCCC2)N(C(=O)CCl)c2ccccc2Cl)cc1 (stereo unspecified) 3.15 µM, COc1ccc(Cl)cc1NC(=O)c1oc(C)nc1C 12.5 µM, Cc1cc(-c2cccs2)nc(-n2cccc2)n1 9.95 µM, COc1ccc(NC(=O)c2sc(N3CCOCC3)nc2-c2ccccc2)c(OC)c1 14.1 µM
